HEK293 cAMP ctrl: qHTS Assay for Agonists of the Thyroid Stimulating Hormone Receptor: Activators of Intracellular cAMP Concentrations in Parental HEK 293. parental HEK293 CNG cAMP sensor, membrane potential fluorescence. Potency, µM (top dose mostly 57.1 µM), hits mostly activators. 73,000 compounds, 2.5% hits. AID 938, 2007; further: nearly all actives have a fitted effect of over 55% in size
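Counterscreen for endogenous-receptor signalling: CNG-channel HEK 293 cells report cAMP rise by membrane depolarization. After 60 min dye equilibration with 100 uM RO 20-1724, compounds incubated 30 min before bottom-read fluorescence at 590 nm.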
Imprint erasure: qHTS Assay for Compounds that Induce Erasure of Genomic Imprints | 110,000 compounds, 0.02% hits | Potency, µM (top dose mostly 60.7 µM), actives largely listed as activators | mouse ES Peg3-LacZ reporter, beta-gal luminescence, 40 h
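Readout: BetaGlo luminescence (5 min, room temp) for LacZ from the normally silent maternal Peg3 allele in female Peg3LacZ-Neo ES cells. Cells 300/well, 40 h, 37C, 5% CO2. Data normalized per plate to negative controls.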
TSHR ag: qHTS Assay for Agonists of the Thyroid Stimulating Hormone Receptor; AID 926, 2007; Potency, µM (titrated, usually from 57.1 µM), usual class: activators; 73,000 compounds, 0.48% hits; Thyrotropin receptor (Homo sapiens), P16473; HEK293-CNG-TSHR cells (CNG channel as cAMP sensor), membrane potential dye, cAMP; active means well fitted activation curve with a large enough effect in the main read-out, with a control signal flat, not every such curve was filed as active; inconclusive means small, poorly fitted or top-dose-only effect, or a change in a side signal; inactive means no such curve, though single readings can be large or run the other way; reference of the percent scale not stated here;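 further: the control signal comes from parental cells without the receptor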
Target sequence (P16473 whole entry, looked up): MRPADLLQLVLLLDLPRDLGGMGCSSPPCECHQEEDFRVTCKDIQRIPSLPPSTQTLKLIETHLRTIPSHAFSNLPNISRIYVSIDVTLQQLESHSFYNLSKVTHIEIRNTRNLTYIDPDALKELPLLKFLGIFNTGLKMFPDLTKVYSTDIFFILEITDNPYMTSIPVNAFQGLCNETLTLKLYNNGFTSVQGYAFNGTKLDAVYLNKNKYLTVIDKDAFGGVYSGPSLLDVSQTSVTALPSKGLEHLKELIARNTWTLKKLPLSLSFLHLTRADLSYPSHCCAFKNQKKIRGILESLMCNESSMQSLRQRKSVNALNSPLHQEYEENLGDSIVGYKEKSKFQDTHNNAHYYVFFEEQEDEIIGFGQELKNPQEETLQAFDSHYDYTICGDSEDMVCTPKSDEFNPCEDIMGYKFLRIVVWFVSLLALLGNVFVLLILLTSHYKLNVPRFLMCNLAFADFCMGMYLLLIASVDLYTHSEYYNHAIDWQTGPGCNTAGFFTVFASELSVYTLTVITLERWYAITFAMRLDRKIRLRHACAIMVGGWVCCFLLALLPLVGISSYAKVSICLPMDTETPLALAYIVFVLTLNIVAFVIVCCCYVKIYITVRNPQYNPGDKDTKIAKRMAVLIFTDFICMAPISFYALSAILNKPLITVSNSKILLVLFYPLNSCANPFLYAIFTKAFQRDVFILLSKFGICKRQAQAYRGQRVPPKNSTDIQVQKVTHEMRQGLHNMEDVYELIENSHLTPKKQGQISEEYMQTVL
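HEK 293 cells stably expressing TSHR and a modified CNG channel, with CNG-only parental cells as counterscreen, were preloaded 60 min at room temperature with membrane potential dye containing 100 uM RO 20-1724. Compound exposure was 30 min, and depolarization was read as fluorescence at 590 nm.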
parental cAMP: Confirmation Concentration-Response Assay for Agonists of the Thyroid Stimulating Hormone Receptor: Activators of Intracellular cAMP Concentrations in Parental HEK 293 | shares compounds with TSHR ag | parental HEK293 CNG biosensor, cAMP membrane potential fluorescence | activity change, negative = inhibition, % at 32.9 µM | 150 tested, under 10 active
Hits are given with their value; n = inactive; u = inconclusive; x = not tested or not shown; [ ] = another dose, or the depositor's remark. Shown is part of a subset that was picked to be rich in hits. Unless noted, the call rests on the fitted dose curve; in most records, active means well fitted curve in the direction sought with a large enough effect; inconclusive means small, poorly fitted or top-dose-only effect, or another doubt; inactive means no such curve, though single readings can be large; an effect the other way counts as inactive or inconclusive.

SMILES | HEK293 cAMP ctrl | Imprint erasure | TSHR ag | others
CCCCNC(=O)n1c(NC(=O)OC)nc2ccccc21 | u | n | u
Cc1nn(-c2ccccc2)c2c1C(c1ccc3c(c1)OCO3)SCC(=O)N2 (configuration not stated) | n | n | 10µM
O=C1NCN(c2ccccc2)C12CCN(C[C@H]1COc3ccccc3O1)CC2 | u | n | u
C[C@H](N)c1cccc(Cl)c1Cl | n | x | n
C[C@@H]1[C@@H](C)N1C[C@H](O)Cn1ccnc1[N+](=O)[O-] (some centres not stated) | n[11.4 µM] | n[10.9 µM] | n[11.4 µM]
CN1[C@@H]2CC(OC(=O)[C@@H](CO)c3ccccc3)C[C@H]1[C@H]1O[C@H]12 (some centres not stated) | n | x | x
Oc1cc(Cl)c(Cl)c(Cl)c1Cl | 40µM | n | u
C=CCN1C[C@@H](C)N([C@H](c2ccc(C(=O)N(CC)CC)cc2)c2cccc(OC)c2)C[C@H]1C | n | x | n
COC1=C[C@H]2[C@@H]3Cc4ccc(OC)c(O)c4[C@@]2(CCN3C)CC1=O | n | x | n
Oc1c(Cl)c(Cl)cc(Cl)c1Cl | 40µM | n | u
C[C@@H]1[C@H]2C=C[C@@H]1[C@@H](c1c3ccc(=O)c(O)c-3oc3c(O)c(O)ccc13)[C@@H]2C(=O)O | n[11.4 µM] | x | n[11.4 µM]
CC(C)c1nccn1Cc1ccc(Cl)cc1Cl | 3.2µM | n[10.9 µM] | u
Cc1cc[c]([Sb]2[O][C@H]([C@H](O)[C@H](O)C(=O)O)[C@@H](CO)[O]2)cc1 | n[11.4 µM] | x | n[11.4 µM]
CN(CC1COc2ccccc2O1)c1nc(-c2cccnc2)nc2ccccc12 (configuration not stated) | 25µM | n | u
O=c1ccc2cc(O[C@@H]3O[C@@H](CO)[C@@H](O)[C@@H](O)[C@H]3O)c(O)cc2o1 | n | x | n
Oc1ccc2c3c1O[C@H]1c4[nH]c5ccccc5c4C[C@@]4(O)C(C2)N(CC2CC2)CCC314 (some centres not stated) | x | n | x
N[C@@H]1CCc2cc(O)c(O)cc2C1 | n | x | n
CN1CCN(c2ccc([N+](=O)[O-])c3[nH]o[n+](=O)c23)CC1 | n[11.4 µM] | x | x
COc1cc2ccccc2c2cc([N+](=O)[O-])oc12 | n[11.4 µM] | n[10.9 µM] | n[11.4 µM]
CCC(=NCC1CCCO1)c1c(O)n(Cc2ccccc2)c(=O)[nH]c1=O (configuration not stated) | n | n | n | parental cAMP=n
CCC/C=C(\CCC)C(NP(=O)(c1ccccc1)c1ccccc1)c1ccccc1 (configuration not stated) | u | n | u
N#CC(C#N)=NNc1cccc(Cl)c1 | 0.63µM | n | u
COc1cc(C=C(C#N)C#N)cc(O)c1O | n | n | n
C[N+]1(C)CCc2cc3c(cc2[C@@H]1[C@@H]1OC(=O)c2c1ccc1c2OCO1)OCO3 | n | x | n
CCn1c(C)c(C(=O)O)c2cc(OC)ccc21 | n | n | n | parental cAMP=n
O=C(Nc1ccccn1)NC12CC3CC(CC(C3)C1)C2 | n | x | 20µM | parental cAMP=n
CCCCn1c(C)c(C(=O)OCC)c2c(CN3CCOCC3)c(O)ccc21 | 6.3µM | n | u
O=[N+]([O-])c1cc(Cl)c(Cl)c(Cl)c1 | n | n | n
C=C[C@@H]1CN2CC[C@@H]1C[C@H]2[C@H](O)c1ccnc2ccccc12 | n | x | n
CN1[C@@H]2CC[C@H]1CC(OC1c3ccccc3CCc3ccccc31)C2 (some centres not stated) | n | n | n
